According to PubChem BioAssay (NCI):
This is part of a sample that, as a whole, favours compounds with a hit. Of some 79,000 tested, about 15% had one in any assay. Rule as the data show it: active = growth inhibition above about 70%; inactive = the rest.

What was measured:
[1] = NCI Yeast Anticancer Drug Screen. Data for the rad52 strain (AID 147);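 also: 0% = growth of vehicle-treated control cultures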; conditions: S. cerevisiae rad52 mutant growth inhibition, stronger effect = higher value
Method in brief: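 The repair-mutant yeast strain was incubated with compounds, then growth was read and inhibition derived relative to vehicle.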

[2] = NCI Yeast Anticancer Drug Screen. Data for the wt1 strain (AID 149);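 also: 0% = growth of vehicle-treated wt1 cultures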; conditions: S. cerevisiae wt1 strain (SPY 50644) growth inhibition, stronger effect = higher value
Method in brief: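 Yeast wt1 strain exposed to compounds; growth inhibition measured relative to vehicle-treated controls.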

[3] = NCI Yeast Anticancer Drug Screen. Data for the rad50EPP+ strain (AID 151);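 also: 0% = growth of vehicle-treated control cultures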; conditions: S. cerevisiae rad50 mutant strain, stronger effect = higher value
Method in brief: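 Vehicle-normalised growth inhibition; rad50EPP+ yeast strain, altered in DNA damage repair, compound-treated.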

[4] = NCI Yeast Anticancer Drug Screen. Data for the mgt1 strain (AID 153); conditions: S. cerevisiae mgt1 mutant growth inhibition, stronger effect = higher value
Method in brief: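 Vehicle-normalized growth inhibition is determined in mgt1 yeast, a strain selected for a defined alteration in DNA repair or cell cycle control.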

[5] = NCI Yeast Anticancer Drug Screen. Data for the rad50 strain (AID 155);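 also: 0% = growth of vehicle-only cultures of the same strain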; conditions: S. cerevisiae rad50 strain growth inhibition, stronger effect = higher value
Method in brief: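 Yeast carrying a defined DNA repair defect were exposed to test compounds, and growth was compared with vehicle-treated controls to give percent inhibition.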

[6] = NCI Yeast Anticancer Drug Screen. Data for the mec2-1 strain (AID 157); conditions: S. cerevisiae mec2-1 strain, stronger effect = higher value
Method in brief: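 Mutant yeast (mec2-1) grown with compound; growth inhibition relative to vehicle control reported.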

[7] = NCI Yeast Anticancer Drug Screen. Data for the sgs1 mgt1 strain (AID 161);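 also: 0% = growth of cultures given vehicle only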; conditions: S. cerevisiae sgs1 mgt1 strain, stronger effect = higher value
Method in brief: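 Yeast cells carrying a defined DNA-repair defect were exposed to test compounds. Growth inhibition was measured relative to vehicle-treated controls.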

[8] = NCI Yeast Anticancer Drug Screen. Data for the CLN2oe strain (AID 163);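 also: 0% = growth of vehicle-only control cultures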; conditions: S. cerevisiae CLN2oe strain, stronger effect = higher value
Method in brief: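 Compounds are applied to yeast harbouring a defined cell-cycle control change; reduced growth compared with vehicle-treated controls gives the value.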

[9] = NCI Yeast Anticancer Drug Screen. Data for the cln2 rad14 strain (AID 165);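 also: 0% = growth equal to vehicle treated cultures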; conditions: S. cerevisiae cln2 rad14 strain, stronger effect = higher value
Method in brief: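 Readout is yeast growth inhibition versus vehicle-treated controls, using a strain with cln2 and rad14 alterations exposed to compound.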

[10] = NCI Yeast Anticancer Drug Screen. Data for the bub3 strain (AID 167); conditions: S. cerevisiae bub3 mutant strain, stronger effect = higher value
Method in brief: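 Compounds were applied to a genetically altered yeast strain carrying a cell-cycle control defect. Growth inhibition was scored against vehicle-treated controls.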

[11] = NCI Yeast Anticancer Drug Screen. Data for the wt2 strain (AID 169);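 also: 0% = growth of vehicle-treated yeast cultures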; conditions: S. cerevisiae wt2 strain growth inhibition, stronger effect = higher value
Method in brief: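 Against vehicle-treated controls, the growth of yeast exposed to each compound was compared, and the inhibition was recorded.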

[12] = NCI Yeast Anticancer Drug Screen. Data for the mlh1 strain (AID 171);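 also: 0% = growth of vehicle-treated control cultures of the same strain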; conditions: S. cerevisiae mlh1 strain growth inhibition, stronger effect = higher value
Method in brief: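 Measured: yeast growth. Reference: vehicle-treated controls. Organism: strain with a defined alteration affecting DNA damage repair or cell cycle control, treated with compound.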

[13] = NCI Yeast Anticancer Drug Screen. Data for the sgs1 strain (AID 173);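 also: 0% = growth of vehicle-only control cultures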; conditions: S. cerevisiae sgs1 mutant, stronger effect = higher value
Method in brief: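 Each compound was added to cultures of the altered yeast strain. Growth was recorded, and inhibition was derived by comparison with vehicle controls.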

[14] = NCI Yeast Anticancer Drug Screen. Data for the mlh1 rad18 strain (AID 175); conditions: S. cerevisiae mlh1 rad18 strain growth inhibition, stronger effect = higher value
Method in brief: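 Genetically defined yeast (DNA repair-deficient) exposed to compounds; growth inhibition determined relative to vehicle.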

[15] = NCI Yeast Anticancer Drug Screen. Data for the rad18 strain (AID 177); conditions: S. cerevisiae rad18 mutant growth inhibition, stronger effect = higher value
Method in brief: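 Vehicle-treated cultures served as the baseline for scoring compound-induced growth inhibition in DNA-repair-mutant yeast.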

[16] = at 5.0 µM (retest, dose inferred, filed as 0.5)
[17] = at 50.0 µM (retest, dose inferred, filed as 5.0)

Measured: growth inhibition

CCCC/C=C/C(CC)(C(=O)OCC)C(=O)OCC
inactive: [1]; at 1.2 µM -1% | [1]; at 3.7 µM -2% | [1]; at 11.0 µM -4% | [1]; at 33.0 µM -1% | [1]; at 100.0 µM -2% | [2]; at 1.2 µM -2% | [2]; at 3.7 µM -3% | [2]; at 11.0 µM -5% | [2]; at 33.0 µM -7% | [2]; at 100.0 µM -9% | [3]; at 1.2 µM -2% | [3]; at 3.7 µM 1% | [3]; at 11.0 µM -2% | [3]; at 33.0 µM 3% | [3]; at 100.0 µM 39% | [4]; at 1.2 µM -3% | [4]; at 3.7 µM -1% | [4]; at 11.0 µM -2% | [4]; at 33.0 µM -5% | [4]; at 100.0 µM -3% | [5]; at 1.2 µM -2% | [5]; at 3.7 µM -4% | [5]; [16] -9% | [5]; at 11.0 µM -3% | [5]; at 33.0 µM -3% | [5]; [17] -11% | [5]; at 50.0 µM 3.6% | [5]; at 100.0 µM -6% | [6]; at 1.2 µM 0% | [6]; at 3.7 µM -1% | [6]; [16] 5% | [6]; at 11.0 µM -2% | [6]; at 33.0 µM -1% | [6]; [17] 43% | [6]; at 50.0 µM -11.7% | [6]; at 100.0 µM -1% | [7]; [16] -3% | [7]; [17] 33% | [7]; at 50.0 µM 10.6% | [8]; at 1.2 µM -4% | [8]; at 3.7 µM 0% | [8]; at 11.0 µM -6% | [8]; at 33.0 µM -7% | [8]; at 100.0 µM -3% | [9]; [16] 6% | [9]; [17] 24% | [9]; at 50.0 µM 16.6% | [10]; at 1.2 µM 0% | [10]; at 3.7 µM -1% | [10]; [16] 11% | [10]; at 11.0 µM 1% | [10]; at 33.0 µM 6% | [10]; [17] 52% | [10]; at 50.0 µM 24.1% | [10]; at 100.0 µM 11% | [11]; at 1.2 µM -3% | [11]; at 3.7 µM -4% | [11]; at 11.0 µM -5% | [11]; at 33.0 µM -5% | [11]; at 100.0 µM -5% | [12]; at 1.2 µM -3% | [12]; at 3.7 µM -6% | [12]; at 11.0 µM -5% | [12]; at 33.0 µM -2% | [12]; at 100.0 µM 5% | [13]; at 1.2 µM -2% | [13]; at 3.7 µM 1% | [13]; at 11.0 µM 0% | [13]; at 33.0 µM 0% | [13]; at 100.0 µM 5% | [14]; [16] 7% | [14]; [17] 36% | [14]; at 50.0 µM -8.65% | [15]; at 1.2 µM -1% | [15]; at 3.7 µM 3% | [15]; at 11.0 µM 4% | [15]; at 33.0 µM 3% | [15]; at 100.0 µM 7%
